Hit rate of the full screen: of about 5,500 compounds, about 2,000 (36%) were called active. About 18% were inconclusive and are not listed. This is one part of the list. Unmarked numbers belong to inactive results. Cut-off read from the data, not from the text of the source: active = normalized growth mostly below about 0.91 (no sharp cut-off); inconclusive = no clear call, values can overlap the other calls; inactive = mostly above about 0.92.
Assay: chemical genetic growth profiling, strain panel (AID 1159580);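 note: tested at 20 µM; growth read once vehicle control cultures reached saturation at 30 °C; 1 = growth at the plate median or of vehicle wells; lower values mean less growth of the strain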
Conditions: growth OD

C[C@@H]1C[C@@H]([C@H](O)CC2CC(=O)NC(=O)C2)C(=O)[C@@H](C)C1
normalized growth (S. cerevisiae deletion strains, locus YJR075W, strain HOC1, active compounds read low): 0.0698 (active) | normalized growth (S. cerevisiae deletion strains, locus YKL009W, strain mrt4, active compounds read low): 0.0696 (active) | normalized growth (S. cerevisiae deletion strains, locus YKL068W, active compounds read low): 0.0541 (active) | normalized growth (S. cerevisiae deletion strains, locus YKL085W, strain MDH1 (second series), active compounds read low): 0.0512 (active) | normalized growth (S. cerevisiae deletion strains, locus YKL085W, strain MDH1, active compounds read low): 0.0512 (active) | normalized growth (S. cerevisiae deletion strains, locus YKL160W, strain elf1, active compounds read low): 0.0661 (active) | normalized growth (S. cerevisiae deletion strains, locus YKL190W, strain CNB1, active compounds read low): 0.0498 (active) | normalized growth (S. cerevisiae deletion strains, locus YKR001C, strain vps1, active compounds read low): 0.0635 (active) | normalized growth (S. cerevisiae deletion strains, locus YKR026C, strain gcn3, active compounds read low): 0.0607 (active) | normalized growth (S. cerevisiae deletion strains, locus YKR091W, strain srl3, active compounds read low): 0.0583 (active) | normalized growth (S. cerevisiae deletion strains, locus YLL001W, strain dnm1, active compounds read low): 0.0597 (active) | normalized growth (S. cerevisiae deletion strains, locus YLL026W, active compounds read low): 0.0551 (active) | normalized growth (S. cerevisiae deletion strains, locus YLL041C, strain sdh2, active compounds read low): 0.0553 (active) | normalized growth (S. cerevisiae deletion strains, locus YLR027C, strain aat2, active compounds read low): 0.0609 (active) | normalized growth (S. cerevisiae deletion strains, locus YLR039C, strain RIC1, active compounds read low): 0.0922 (active) | normalized growth (S. cerevisiae deletion strains, locus YLR058C, strain SHM2, active compounds read low): 0.041 (active) | normalized growth (S. cerevisiae deletion strains, locus YLR102C, strain apc9, active compounds read low): 0.0592 (active) | normalized growth (S. cerevisiae deletion strains, locus YLR113W, strain HOG1, active compounds read low): 0.12 (active) | normalized growth (S. cerevisiae deletion strains, locus YLR221C, strain rsa3, active compounds read low): 0.0588 (active) | normalized growth (S. cerevisiae deletion strains, locus YLR258W, strain gsy2, active compounds read low): 0.0568 (active) | normalized growth (S. cerevisiae deletion strains, locus YLR262C, strain YPT6 (second series), active compounds read low): 0.0723 (active) | normalized growth (S. cerevisiae deletion strains, locus YLR262C, strain YPT6, active compounds read low): 0.108 (active) | normalized growth (S. cerevisiae deletion strains, locus YLR268W, strain sec22, active compounds read low): 0.0667 (active) | normalized growth (S. cerevisiae deletion strains, locus YLR320W, strain mms22, active compounds read low): 0.0766 (active) | normalized growth (S. cerevisiae deletion strains, locus YLR330W, strain CHS5, active compounds read low): 0.0515 (active) | normalized growth (S. cerevisiae deletion strains, locus YLR342W, strain FKS1 (second series), active compounds read low): 0.0688 (active) | normalized growth (S. cerevisiae deletion strains, locus YLR342W, strain FKS1, active compounds read low): 0.0659 (active) | normalized growth (S. cerevisiae deletion strains, locus YLR357W, strain rsc2, active compounds read low): 0.119 (active) | normalized growth (S. cerevisiae deletion strains, locus YLR370C, strain arc18, active compounds read low): 0.0598 (active) | normalized growth (S. cerevisiae deletion strains, locus YLR371W, strain rom2, active compounds read low): 0.0594 (active) | normalized growth (S. cerevisiae deletion strains, locus YLR384C, strain iki3, active compounds read low): 0.0596 (active) | normalized growth (S. cerevisiae deletion strains, locus YLR418C, strain cdc73, active compounds read low): 0.0977 (active) | normalized growth (S. cerevisiae deletion strains, locus YML016C, strain PPZ1, active compounds read low): 0.055 (active) | normalized growth (S. cerevisiae deletion strains, locus YML032C, strain rad52, active compounds read low): 0.0671 (active) | normalized growth (S. cerevisiae deletion strains, locus YML120C, strain ndi1, active compounds read low): 0.0554 (active) | normalized growth (S. cerevisiae deletion strains, locus YML124C, strain tub3, active compounds read low): 0.0568 (active) | normalized growth (S. cerevisiae deletion strains, locus YMR058W, strain fet3, active compounds read low): 0.0596 (active) | normalized growth (S. cerevisiae deletion strains, locus YMR078C, strain ctf18, active compounds read low): 0.0691 (active) | normalized growth (S. cerevisiae deletion strains, locus YMR125W, strain sto1, active compounds read low): 0.0765 (active) | normalized growth (S. cerevisiae deletion strains, locus YMR129W, active compounds read low): 0.0549 (active) | normalized growth (S. cerevisiae deletion strains, locus YMR205C, strain PFK2, active compounds read low): 0.0823 (active) | normalized growth (S. cerevisiae deletion strains, locus YMR223W, strain ubp8, active compounds read low): 0.065 (active) | normalized growth (S. cerevisiae deletion strains, locus YMR231W, strain pep5, active compounds read low): 0.0689 (active) | normalized growth (S. cerevisiae deletion strains, locus YMR263W, strain SAP30, active compounds read low): 0.0637 (active) | normalized growth (S. cerevisiae deletion strains, locus YMR307W, strain GAS1, active compounds read low): 0.121 (active) | normalized growth (S. cerevisiae deletion strains, locus YNL067W, strain RPL9B, active compounds read low): 0.0574 (active) | normalized growth (S. cerevisiae deletion strains, locus YNL071W, strain lat1, active compounds read low): 0.0587 (active) | normalized growth (S. cerevisiae deletion strains, locus YNL128W, strain TEP1, active compounds read low): 0.0594 (active) | normalized growth (S. cerevisiae deletion strains, locus YNL153C, strain GIM3, active compounds read low): 0.0488 (active) | normalized growth (S. cerevisiae deletion strains, locus YNL183C, strain NPR1, active compounds read low): -0.00319 (active) | normalized growth (S. cerevisiae deletion strains, locus YNL209W, strain ssb2, active compounds read low): 0.0566 (active) | normalized growth (S. cerevisiae deletion strains, locus YNL233W, strain BNI4, active compounds read low): 0.0543 (active) | normalized growth (S. cerevisiae deletion strains, locus YNL248C, strain rpa49, active compounds read low): 0.0754 (active) | normalized growth (S. cerevisiae deletion strains, locus YNL250W, strain rad50, active compounds read low): 0.0626 (active) | normalized growth (S. cerevisiae deletion strains, locus YNL271C, strain bni1, active compounds read low): 0.0609 (active) | normalized growth (S. cerevisiae deletion strains, locus YNL298W, strain CLA4, active compounds read low): 0.0597 (active) | normalized growth (S. cerevisiae deletion strains, locus YNL307C, strain MCK1, active compounds read low): 0.0682 (active) | normalized growth (S. cerevisiae deletion strains, locus YNL322C, strain KRE1 (second series), active compounds read low): 0.0709 (active) | normalized growth (S. cerevisiae deletion strains, locus YNL322C, strain KRE1, active compounds read low): 0.0498 (active) | normalized growth (S. cerevisiae deletion strains, locus YNR049C, strain mso1, active compounds read low): 0.0539 (active) | normalized growth (S. cerevisiae deletion strains, locus YNR052C, strain pop2, active compounds read low): 0.0603 (active) | normalized growth (S. cerevisiae deletion strains, locus YOL006C, strain TOP1, active compounds read low): 0.0855 (active) | normalized growth (S. cerevisiae deletion strains, locus YOL012C, strain htz1): 0.234 | normalized growth (S. cerevisiae deletion strains, locus YOL147C, strain pex11, active compounds read low): 0.0565 (active) | normalized growth (S. cerevisiae deletion strains, locus YOR001W, strain rrp6, active compounds read low): 0.0676 (active) | normalized growth (S. cerevisiae deletion strains, locus YOR061W, strain CKA2, active compounds read low): 0.0412 (active) | normalized growth (S. cerevisiae deletion strains, locus YOR069W, strain VPS5, active compounds read low): 0.0494 (active) | normalized growth (S. cerevisiae deletion strains, locus YOR070C, strain gyp1, active compounds read low): 0.056 (active) | normalized growth (S. cerevisiae deletion strains, locus YOR080W, strain dia2, active compounds read low): 0.0619 (active) | normalized growth (S. cerevisiae deletion strains, locus YOR083W, strain WHI5, active compounds read low): 0.0654 (active) | normalized growth (S. cerevisiae deletion strains, locus YOR106W, strain vam3, active compounds read low): 0.0681 (active) | normalized growth (S. cerevisiae deletion strains, locus YOR136W, strain idh2, active compounds read low): 0.0689 (active) | normalized growth (S. cerevisiae deletion strains, locus YOR144C, strain elg1, active compounds read low): 0.0565 (active) | normalized growth (S. cerevisiae deletion strains, locus YOR184W, strain ser1, active compounds read low): 0.0727 (active) | normalized growth (S. cerevisiae deletion strains, locus YOR231W, strain MKK1, active compounds read low): 0.111 (active) | normalized growth (S. cerevisiae deletion strains, locus YOR265W, strain rbl2, active compounds read low): 0.0548 (active) | normalized growth (S. cerevisiae deletion strains, locus YOR270C, strain vph1, active compounds read low): 0.1 (active) | normalized growth (S. cerevisiae deletion strains, locus YOR290C, strain snf2, active compounds read low): 0.0637 (active) | normalized growth (S. cerevisiae deletion strains, locus YOR316C, strain cot1, active compounds read low): 0.0575 (active) | normalized growth (S. cerevisiae deletion strains, locus YPL051W, strain arl3, active compounds read low): 0.0621 (active) | normalized growth (S. cerevisiae deletion strains, locus YPL055C, strain LGE1, active compounds read low): 0.0743 (active) | normalized growth (S. cerevisiae deletion strains, locus YPL078C, strain atp4, active compounds read low): 0.0696 (active) | normalized growth (S. cerevisiae deletion strains, locus YPL106C, strain sse1, active compounds read low): 0.0938 (active) | normalized growth (S. cerevisiae deletion strains, locus YPL240C, strain hsp82, active compounds read low): 0.0556 (active) | normalized growth (S. cerevisiae deletion strains, locus YPL241C, strain CIN2, active compounds read low): 0.0514 (active) | normalized growth (S. cerevisiae deletion strains, locus YPL256C, strain CLN2, active compounds read low): 0.112 (active) | normalized growth (S. cerevisiae deletion strains, locus YPR119W, strain clb2, active compounds read low): 0.0611 (active) | normalized growth (S. cerevisiae deletion strains, locus YPR141C, strain kar3, active compounds read low): 0.0644 (active) | normalized growth (S. cerevisiae deletion strains, locus YPR163C, strain tif3, active compounds read low): 0.0667 (active) | normalized growth (S. cerevisiae deletion strains, locus YPR167C, strain met16, active compounds read low): 0.0591 (active) | normalized growth (S. cerevisiae deletion strains, strain wtn01, active compounds read low): 0.0603 (active) | normalized growth (S. cerevisiae strains, strain wild type, active compounds read low): 0.0494 (active)

— PubChem BioAssay AID1159580 (chemical genetic matrix, 2015)
